Assay results from PubChem BioAssay AID588343 (Broad Institute, 2011).
Hit rate of the full screen: of about 1,200 compounds, about 650 (54%) were called active. Not shown: some 5% with an inconclusive outcome. So high a share suggests a set chosen from earlier hits. These entries were drawn from the full list. Entries with a potency or affinity are not part of this list. Values without a mark were called inactive.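 Rule for the calls: active = signal-lowering curve whose fitted half-maximal concentration is at or below ten times the top valid dose tested; inconclusive = flat curve with 30 to 70% inhibition, or poor fit; inactive = signal increase, flat within 30%, or potency beyond limit.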

test: EBV LMP1 TES2 canonical NF-kB signalling blockers – cell-based, HEK293, luciferase, cherry-pick, dose response (AID 588343); settings: HEK293 LMP1 TES2 NF-kB luciferase reporter, 16 h; series mostly up to 35 µM; activity change, negative = inhibition: at the top concentration;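 note: 0% = median of neutral control wells and -100% = MG132 positive control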

SMILES | activity change, negative = inhibition
Cc1c(C=O)c2ccccn2c1C(=O)c1ccccc1Cl | -10.8%
COc1cc(/C=N/NC(=O)c2cccc(S(=O)(=O)N3CCOCC3)c2)cc(OC)c1O | 0.063%
Cc1ccc(S(=O)(=O)N2CCCCC2)cc1NC(=O)CNc1ccccc1N1CCCC1=O | 20%
CC(=O)c1ccccc1OCC(=O)Nc1cccc(S(=O)(=O)N2CCCC2)c1 | 27.2%
Cc1ccc(-c2nnn(CC(=O)N(Cc3ccco3)C(C(=O)NC(C)(C)C)c3ccncc3)n2)o1 (stereo not given) | 0.887%
CCOC(=O)Cc1csc(N/N=C\c2ccc(N(C)C)cc2)n1 | -10.4%
COc1ccc(/C=N/NC(=O)COc2ccccc2-c2ccccc2)cc1 | -5.95%
COc1ccccc1C(=O)NC(=O)CSc1nnc(N)s1 | 3.08%
Cc1ccc(N(Cc2cc3ccccc3[nH]c2=O)C(=O)c2ccco2)c(C)c1 | 7.13%
Cc1ccc(CN2C(=O)CCC2C(=O)NCCCN2CCC(C)CC2)cc1 (stereo not given) | -7.63%
COc1ccc(N2CCN(CCNC(=O)CCCn3c(=O)[nH]c4cc(Cl)ccc4c3=O)CC2)cc1 | 5.67%
COc1ccc(-c2nc(CS(=O)CC(=O)NCc3ccc(Cl)cc3)c(C)o2)cc1 (stereo not given) | 12.4%
CC1CC(C)CN(S(=O)(=O)c2ccc(NC(=O)CCN3C(=O)C4CC=CCC4C3=O)cc2)C1 (stereo not given) | -5.72%
CC1(C)CN(Cc2ccccc2)C(=O)[C@H]1CC(=O)Nc1ccccc1 | -7.78%
CC(C)(C)c1nc2c(s1)CCc1onc(-c3ccc(Br)cc3)c1-2 | -1.55%
O=C(O)c1ccc(C=NNC(=O)c2cccc3ccccc23)cc1 | -11.7%
CS(=O)(=O)Nc1ccc(C2=NN(S(C)(=O)=O)C(c3ccccc3)C2)cc1 (stereo not given) | 8.63%
CC(=O)NC(CCS(C)(=O)=O)C(=O)Nc1ccc(Cl)c(Cl)c1 (stereo not given) | -1.94%
Cc1cc(C)c(OCCn2ccnc2)c(C)c1 | 26.1%
COCCn1c(SCCN2CCOCC2)nc2c1c(=O)[nH]c(=O)n2C | 2.32%
CN1CCN(C(=O)C2=C[C@@H](C(C)(C)C)C[C@@H](OCc3ccc(CO)cc3)O2)CC1 | 7.97%
COC(=O)[C@H](C)[C@H]1C[C@]1(C)[C@H](NC(=O)OCc1ccccc1)c1ccccc1 | -3.31%
Cc1nc(C)n(C(C)CNC(=O)c2ccco2)n1 (stereo not given) | 10%
O=C1CCCN2N=C(SCC(=O)Nc3ccc(Br)cc3)SC2=N1 | 16.1%
CSc1nc(C)cc(C)c1C#N | -9.57%
CC(=O)c1ccc(-n2nnnc2SCC(=O)N2CCc3ccccc3C2)cc1 | -15.1%
CCSc1nnc(NC(=O)CSc2nnc(-c3c[nH]c4ccccc34)n2CC)s1 | 37.4%
Cc1cccc(S(=O)(=O)N2CCCc3ccccc32)c1 | -11.4%
COc1ccc(S(=O)(=O)N2CCN(CC(=O)Nc3cc(OC)cc(OC)c3)CC2)cc1 | 16.4%
COc1ccc(C(=O)CN(CCC(=O)O)S(=O)(=O)c2ccc([N+](=O)[O-])cc2)cc1 | -5.91%
